Drawing on PubChem BioAssay (EPA / NIEHS), this text covers outcome and AC50 for 5 molecules.

Assay [1] deals with Peroxisome proliferator-activated receptor gamma (Homo sapiens) (UniProt P37231). As to the kind of experiment: OT_PPARg_PPARgSRC1_0480: Odyssey Thera (OT) 8-hour Protein-Complementation Assay for Peroxisome Proliferator-activated Receptor Gamma / SRC-1 Co-activator (AID 2283387; active = hit-call score of the fitted dose curve at least 0.9, where 1 is the maximum;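 note: nuclear to cytoplasmic split Venus YFP fluorescence ratio reporting PPARg SRC-1 interaction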). Put shortly:
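Read-out: 488 nm N/C fluorescence ratio from complemented Venus YFP fragments, ≥350 cells per image, gain-of-signal fitted against DMSO baseline. Fusions of PPARg/SRC-1 with IFP1/IFP2 expressed transiently in HEK293T; compounds applied 8 h.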

Assay [2] has the same target. Description: OT_PPARg_PPARgSRC1_1440: Odyssey Thera (OT) 24-hour Protein-Complementation Assay for Peroxisome Proliferator-activated Receptor Gamma/ SRC-1 Co-activator (AID 2283388; active = hit-call score of the fitted dose curve at least 0.9, where 1 is the maximum;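 note: nuclear to cytoplasmic ratio of reconstituted Venus YFP fluorescence in fixed imaged cells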). Put shortly:
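Cells carrying the PPARg/SRC-1 fragment-complementation reporter receive compound for 24 hours, are fixed and counterstained with Draq5, then imaged. Increased nuclear relative to cytoplasmic YFP fluorescence above DMSO baseline indicates binding activity.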

Assay [3] can be described thus: CEETOX_H295R_11DCORT: CeeTox H295R High-throughput Steroidogenesis Assay for 11-Deoxycortisol (11DCORT) (AID 2283432). The conditions noted are these: actives raise or lower the signal. Summed up: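 H295R cells; 10 uM forskolin prestim 48 h; compound in 0.1% DMSO 48 h; media extracted with MTBE; 11-deoxycortisol by LC-MS/MS, 7-point standard curve; gain/loss vs DMSO baseline; viability by MTT in same wells.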

Assay [4] can be described thus: CEETOX_H295R_OHPREG: CeeTox H295R High-throughput Steroidogenesis Assay for OH-Pregnenolone (OHPREG) (AID 2283434). As to conditions: actives raise or lower the signal. Put shortly:
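H295R cells pre-stimulated 48 h with 10 uM forskolin, then exposed 48 h to chemical in 0.1% DMSO. 17alpha-hydroxypregnenolone in medium quantified by MTBE extraction and HPLC-MS/MS; bidirectional fit versus DMSO, viability checked by MTT.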

Assay [5] in a line: CEETOX_H295R_CORTIC: CeeTox H295R High-throughput Steroidogenesis Assay for Corticosterone (CORTIC) (AID 2283437).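 Note: corticosterone secreted into medium quantified by mass spectrometry.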 As to conditions: actives raise or lower the signal. Summed up:
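H295R adrenal cells prestimulated 48 hours with 10 uM forskolin, then exposed 48 hours to chemical in 0.1% DMSO. Corticosterone in medium measured by HPLC-MS/MS after MTBE extraction; MTT viability in the same wells; bidirectional fit versus DMSO.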

The nature of assay [6]: CEETOX_H295R_CORTISOL: CeeTox H295R High-throughput Steroidogenesis Assay for Cortisol (AID 2283438).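 Note: cortisol secreted into medium quantified by LC-MS/MS.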 The conditions noted are these: actives raise or lower the signal. Summed up:
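Human adrenocortical H295R cells (passage ≤10) received test chemicals for 48 h after forskolin priming. Secreted cortisol was measured by LC-MS/MS.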

Assay [7] can be described thus: CEETOX_H295R_DOC: CeeTox H295R High-throughput Steroidogenesis Assay for DOC (AID 2283439). As to conditions: actives raise or lower the signal. Put shortly:
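Secreted DOC was quantified from H295R media by HPLC-MS/MS after 48 h chemical exposure following 48 h forskolin (10 uM) prestimulation. Values were fitted in both directions relative to DMSO, the negative control and baseline.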

The nature of assay [8]: CEETOX_H295R_PROG: CeeTox H295R High-throughput Steroidogenesis Assay for Progesterone (PROG) (AID 2283442).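 For AC50: human H295R adrenal cells primed with 10 µM forskolin before dosing.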 As to conditions: actives raise or lower the signal. Put shortly: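 Measured analyte is progesterone secreted by H295R cells at 48 h of chemical treatment, following 10 uM forskolin priming. Quantitation used HPLC-MS/MS against a 7-point standard curve; cytotoxicity was checked by MTT absorbance.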

Read-out in assay [9]: Tumor necrosis factor receptor superfamily member 6 (Homo sapiens) (UniProt P25445)
Description: LTEA_HepaRG_FAS: Life Technologies and Expression Analysis (LTEA) Assay for Fas cell surface death receptor (FAS) using HepaRG (AID 2283447). As to conditions: mRNA level, 48 h; actives raise or lower the signal. Summed up: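 Differentiated HepaRG cells in serum-free induction medium were exposed 48 h to 8 half-log concentrations up to 100 uM in 0.5% DMSO, in duplicate. FAS mRNA was measured by qRT-PCR normalised to ACTB, GAPDH and POLR2A; bidirectional fit versus DMSO.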

Read-out in assay [10]: Fatty acid synthase (Homo sapiens) (UniProt P49327)
Description: LTEA_HepaRG_FASN: Life Technologies and Expression Analysis (LTEA) Assay for Fatty Acid Synthase (FASN) using HepaRG (AID 2283448). The conditions noted are these: mRNA level, 48 h; actives raise or lower the signal. Put shortly: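 Transcript-level assay: HepaRG liver cells are treated for 48 h across an eight-point range topping at 100 uM, and FASN mRNA, normalized to three housekeeping genes, is compared with DMSO controls in both directions.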

Read-out in assay [11]: Cyclin D1 (CCND1), CCND1 (gene 595)
Description: LTEA_HepaRG_CCND1: Life Technologies and Expression Analysis (LTEA) Assay for Cyclin D1 (CCND1) using HepaRG (AID 2283451). The conditions noted are these: mRNA level, 48 h; actives raise or lower the signal. Put shortly:
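Expression change is measured by qRT-PCR in HepaRG cells after 48 h treatment across eight concentrations topping at 100 uM, with duplicate wells and DMSO (0.5%) serving as baseline for bidirectional fitting.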

Read-out in assay [12]: catalase (CAT), CAT (gene 847)
Description: LTEA_HepaRG_CAT: Life Technologies and Expression Analysis (LTEA) Assay for catalase (CAT) using HepaRG (AID 2283452). The conditions noted are these: mRNA level, 48 h; actives raise or lower the signal. Put shortly:
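HepaRG cells in serum-free induction medium, 0.5% DMSO vehicle, exposed 48 h in duplicate over 8 half-log concentrations from 100 uM. CAT mRNA measured by qRT-PCR, normalized to ACTB, GAPDH, POLR2A; bidirectional fit versus DMSO.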

Read-out in assay [13]: flavin-containing dimethylaniline monooxygenases 3 (FMO3), FMO3 (gene 2328)
As to the kind of experiment: LTEA_HepaRG_FMO3: Life Technologies and Expression Analysis (LTEA) Assay for flavin-containing dimethylaniline monooxygenases 3 (FMO3) using HepaRG (AID 2283453).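 For AC50: differentiated human HepaRG liver cells in serum-free induction medium; FMO3 transcript by TaqMan qRT-PCR normalized to ACTB GAPDH and POLR2A.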 As to conditions: mRNA level, 48 h; actives raise or lower the signal. Summed up: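 HepaRG, 48 h exposure, 8-pt half-log series from 100 uM, 0.5% DMSO vehicle, duplicates; FMO3 transcript by Fluidigm TaqMan qRT-PCR, housekeeping-normalized; gain/loss fit vs DMSO.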

Read-out in assay [14]: Cytochrome P450 (CYP1A1), CYP1A1 (gene 1543)
As to the kind of experiment: LTEA_HepaRG_CYP1A1: Life Technologies and Expression Analysis (LTEA) Assay for Cytochrome P450 (CYP1A1) using HepaRG (AID 2283454). The conditions noted are these: mRNA level, 48 h; actives raise or lower the signal. Put shortly: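 Using HepaRG cultures with 0.5% DMSO as vehicle, eight-concentration exposures (max 100 uM) lasted 48 h. Transcript levels were measured by TaqMan qRT-PCR and normalized to ACTB, GAPDH and POLR2A.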

Read-out in assay [15]: CFLAR gene, CFLAR (gene 8837)
Description: LTEA_HepaRG_CFLAR: Life Technologies and Expression Analysis (LTEA) Assay for CFLAR gene using HepaRG (AID 2283455). As to conditions: mRNA level, 48 h; actives raise or lower the signal. Summed up:
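Differentiated HepaRG cells in serum-free induction medium were exposed 48 h in duplicate to eight half-log concentrations up to 100 uM in 0.5% DMSO; mRNA measured by TaqMan qRT-PCR, normalized to ACTB, GAPDH, POLR2A; bidirectional fitting versus DMSO.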

Read-out in assay [16]: Forkhead box O1 (FOXO1), FOXO1 (gene 2308)
As to the kind of experiment: LTEA_HepaRG_FOXO1: Life Technologies and Expression Analysis (LTEA) Assay for Forkhead box O1 (FOXO1) using HepaRG (AID 2283456). As to conditions: mRNA level, 48 h; actives raise or lower the signal. Summed up:
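Differentiated HepaRG cells, in serum-free induction medium with 0.5% DMSO, exposed 48 h in duplicate to 8-point half-log series from 100 uM. FOXO1 mRNA measured by TaqMan qRT-PCR, normalized to ACTB, GAPDH, POLR2A; bidirectional fit versus DMSO.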

A short description of assay [17]: CEETOX_H295R_ANDR: CeeTox H295R High-throughput Steroidogenesis Assay for Androstenedione (ANDR) (AID 2283436). As to conditions: actives raise or lower the signal. Put shortly:
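H295R cells, following OECD 456 with minor changes, exposed to chemicals for 48 h. Androstenedione in the medium was quantified by HPLC-MS/MS after MTBE extraction. Fitting was bidirectional versus DMSO; chemicals were diluted until MTT viability was ≥70%.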

Assay [18] is described as follows: CEETOX_H295R_TESTO: CeeTox H295R High-throughput Steroidogenesis Assay for Testosterone (TESTO) (AID 2283457). The conditions noted are these: actives raise or lower the signal. Put shortly:
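Steroidogenesis in H295R cells following OECD 456 with minor changes; 48 h exposure. Medium testosterone by HPLC-MS/MS, DMSO as baseline, with MTT viability run in parallel.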

Read-out in assay [19]: Cyclin D2 (CCND2), CCND2 (gene 894)
Description: LTEA_HepaRG_CCND2: Life Technologies and Expression Analysis (LTEA) Assay for Cyclin D2 (CCND2) using HepaRG (AID 2283449).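 Note: CCND2 transcript measured by TaqMan qRT-PCR and normalised to three housekeeping genes.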 The conditions noted are these: mRNA level, 48 h; actives raise or lower the signal. Summed up:
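Chemicals in 0.5% DMSO, eight half-log concentrations from 100 uM top, were applied in duplicate for 48 h to human HepaRG cells in serum-free induction medium. CCND2 mRNA by TaqMan qRT-PCR, normalised to ACTB/GAPDH/POLR2A; bidirectional fit versus DMSO.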

Read-out in assay [20]: Cyclin Dependent Kinase Inhibitor 1A (CDKN1A), CDKN1A (gene 1026)
As to the kind of experiment: LTEA_HepaRG_CDKN1A: Life Technologies and Expression Analysis (LTEA) Assay for Cyclin Dependent Kinase Inhibitor 1A (CDKN1A) using HepaRG (AID 2283450). As to conditions: mRNA level, 48 h; actives raise or lower the signal. Put shortly:
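Gain or loss of CDKN1A transcript is scored by bidirectional fitting against 0.5% DMSO vehicle. Human HepaRG cultures receive chemicals for 48 h across an 8-point series peaking at 100 uM; expression comes from qRT-PCR.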

Results filed as inconclusive are left out. Calls of active or inactive are those of the source. Rule for the calls, unless noted: active = hit-call score of the fitted dose curve at least 0.9, where 1 is the maximum; inactive = score below 0.9.

Sequence of Fatty acid synthase (Homo sapiens) (P49327 whole entry, looked up): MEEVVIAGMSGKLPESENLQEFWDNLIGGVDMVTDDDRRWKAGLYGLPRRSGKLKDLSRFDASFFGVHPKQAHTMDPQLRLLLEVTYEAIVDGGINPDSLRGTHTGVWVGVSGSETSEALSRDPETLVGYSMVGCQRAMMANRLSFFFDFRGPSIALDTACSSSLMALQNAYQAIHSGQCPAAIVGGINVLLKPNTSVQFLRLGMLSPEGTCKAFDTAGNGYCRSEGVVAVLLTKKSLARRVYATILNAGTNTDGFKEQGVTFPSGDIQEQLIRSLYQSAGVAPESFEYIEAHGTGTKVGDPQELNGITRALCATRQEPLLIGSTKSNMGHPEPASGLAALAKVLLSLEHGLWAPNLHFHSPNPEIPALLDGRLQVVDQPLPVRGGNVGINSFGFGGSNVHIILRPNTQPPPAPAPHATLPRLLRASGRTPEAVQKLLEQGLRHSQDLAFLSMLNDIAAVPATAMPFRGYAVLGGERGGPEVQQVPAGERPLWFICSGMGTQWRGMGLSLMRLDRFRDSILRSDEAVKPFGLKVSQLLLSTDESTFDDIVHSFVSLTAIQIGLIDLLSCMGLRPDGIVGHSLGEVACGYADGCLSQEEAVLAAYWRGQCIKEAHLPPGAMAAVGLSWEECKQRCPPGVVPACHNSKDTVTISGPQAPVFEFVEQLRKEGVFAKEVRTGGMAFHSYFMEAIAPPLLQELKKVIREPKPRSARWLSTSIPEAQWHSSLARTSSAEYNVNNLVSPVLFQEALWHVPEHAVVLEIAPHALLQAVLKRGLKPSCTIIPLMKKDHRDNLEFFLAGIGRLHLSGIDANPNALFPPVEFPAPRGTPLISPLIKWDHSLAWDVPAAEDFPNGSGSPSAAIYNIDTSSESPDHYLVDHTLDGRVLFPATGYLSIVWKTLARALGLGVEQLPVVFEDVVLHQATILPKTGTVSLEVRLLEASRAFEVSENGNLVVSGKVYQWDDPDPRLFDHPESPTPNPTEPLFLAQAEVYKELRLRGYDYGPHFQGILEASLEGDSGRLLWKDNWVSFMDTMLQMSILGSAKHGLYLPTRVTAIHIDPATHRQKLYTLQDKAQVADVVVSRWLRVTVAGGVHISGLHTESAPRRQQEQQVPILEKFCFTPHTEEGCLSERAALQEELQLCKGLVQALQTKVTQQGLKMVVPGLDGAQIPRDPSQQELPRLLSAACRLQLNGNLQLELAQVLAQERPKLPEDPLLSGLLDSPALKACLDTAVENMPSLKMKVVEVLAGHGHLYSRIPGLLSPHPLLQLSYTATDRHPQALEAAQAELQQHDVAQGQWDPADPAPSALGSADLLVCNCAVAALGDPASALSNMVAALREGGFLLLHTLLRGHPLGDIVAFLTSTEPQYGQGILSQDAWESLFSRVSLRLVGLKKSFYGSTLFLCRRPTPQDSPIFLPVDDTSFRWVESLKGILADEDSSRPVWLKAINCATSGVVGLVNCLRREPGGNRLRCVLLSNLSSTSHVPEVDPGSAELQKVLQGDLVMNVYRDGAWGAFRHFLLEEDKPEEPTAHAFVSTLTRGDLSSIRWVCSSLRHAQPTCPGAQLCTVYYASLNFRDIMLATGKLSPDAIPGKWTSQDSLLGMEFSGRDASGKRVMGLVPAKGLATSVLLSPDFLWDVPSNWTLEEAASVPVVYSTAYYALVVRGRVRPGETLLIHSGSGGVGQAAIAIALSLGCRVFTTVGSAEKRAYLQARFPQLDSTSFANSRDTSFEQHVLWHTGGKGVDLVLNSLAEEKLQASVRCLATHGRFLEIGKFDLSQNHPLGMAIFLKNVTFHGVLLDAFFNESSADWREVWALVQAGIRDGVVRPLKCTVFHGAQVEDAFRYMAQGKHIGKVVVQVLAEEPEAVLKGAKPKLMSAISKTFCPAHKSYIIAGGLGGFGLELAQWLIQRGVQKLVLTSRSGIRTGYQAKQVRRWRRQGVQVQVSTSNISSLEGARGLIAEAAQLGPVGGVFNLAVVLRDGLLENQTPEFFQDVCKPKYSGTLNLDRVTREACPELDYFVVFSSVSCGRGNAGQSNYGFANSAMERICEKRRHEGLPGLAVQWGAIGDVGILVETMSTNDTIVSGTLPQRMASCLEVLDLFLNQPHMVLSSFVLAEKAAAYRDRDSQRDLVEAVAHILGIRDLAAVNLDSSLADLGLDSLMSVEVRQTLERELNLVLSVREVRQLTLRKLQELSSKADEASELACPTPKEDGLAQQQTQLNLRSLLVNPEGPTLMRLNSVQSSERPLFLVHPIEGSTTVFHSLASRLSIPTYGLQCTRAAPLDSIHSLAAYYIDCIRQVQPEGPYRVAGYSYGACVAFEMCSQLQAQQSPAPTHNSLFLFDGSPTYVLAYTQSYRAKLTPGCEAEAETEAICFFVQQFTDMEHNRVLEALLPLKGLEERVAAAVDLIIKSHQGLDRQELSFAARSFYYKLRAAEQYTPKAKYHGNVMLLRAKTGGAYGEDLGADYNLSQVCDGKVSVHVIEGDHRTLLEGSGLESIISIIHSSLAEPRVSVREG
Sequence of Peroxisome proliferator-activated receptor gamma (Homo sapiens) (P37231 whole entry, looked up, the tested form may be a part): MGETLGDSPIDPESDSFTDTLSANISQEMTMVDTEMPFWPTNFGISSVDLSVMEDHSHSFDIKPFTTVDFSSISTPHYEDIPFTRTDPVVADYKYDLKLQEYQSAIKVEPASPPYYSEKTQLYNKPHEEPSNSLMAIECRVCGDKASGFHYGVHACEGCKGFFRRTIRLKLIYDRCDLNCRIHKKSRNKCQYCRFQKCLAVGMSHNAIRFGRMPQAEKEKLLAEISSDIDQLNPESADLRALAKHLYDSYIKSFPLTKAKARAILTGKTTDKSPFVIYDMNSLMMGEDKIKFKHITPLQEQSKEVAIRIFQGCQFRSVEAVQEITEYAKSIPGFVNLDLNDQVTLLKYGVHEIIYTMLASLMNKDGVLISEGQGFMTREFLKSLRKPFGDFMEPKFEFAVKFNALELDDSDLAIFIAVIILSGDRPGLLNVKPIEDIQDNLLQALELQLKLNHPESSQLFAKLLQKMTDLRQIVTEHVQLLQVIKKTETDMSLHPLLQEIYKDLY

For orientation: AC50 means the concentration giving half of the maximal activity seen. With `CCOC(=O)C(Cl)Cc1cc(-n2nc(C)n(C(F)F)c2=O)c(F)cc1Cl` (stereo not given), the outcome in [1], in [2], in assay [3], in assay [4], in assay [5] and in [6] was inactive. Besides, the call in assay [8], in assay [9], in assay [10], in [11], in assay [12] and in assay [13] was inactive. Further, the outcome in assay [15] and in [16] was inactive. Besides, the results for the concentration at half-maximal activity (AC50) in assay [7] and in assay [14] were 17.2 µM (active) and 61.9 µM (active), respectively.

Take `CCOC(=O)CC(SP(=S)(OC)OC)C(=O)OCC` (stereo not given): the call in assay [1], in [2], in assay [3], in assay [4], in assay [17] and in assay [5] was inactive. The molecule was called inactive in assay [6], in assay [7], in assay [9], in assay [11], in [12] and in [13]. In addition, the molecule was called inactive in assay [15], in [16] and in assay [18]. The figures for the AC50 in assay [8] and in assay [14] were 21 µM (active) and 22.8 µM (active), respectively.

In the case of `CC(Oc1ccc(Cl)cc1Cl)C(=O)O` (stereo not given), the call in assay [1], in assay [2], in [9], in assay [10], in assay [19] and in [20] was inactive. Also, the molecule was classed as inactive in [11], in assay [12], in assay [13], in [15] and in assay [16]. The AC50 in assay [14] was 50 µM (active).

In the case of `CC(C)Oc1cc(-n2nc(C(C)(C)C)oc2=O)c(Cl)cc1Cl`, the molecule was classed as inactive in [1], in [2], in assay [3], in assay [17], in [5] and in assay [6]. Further, the molecule was classed as inactive in [7], in [8], in assay [9], in assay [10], in [11] and in assay [15]. The outcome in [16] and in assay [18] was inactive. Moreover, the AC50 in assay [4] is 0.951 µM (active); in [12], 50 µM (active); in assay [13], 61.5 µM (active); in [14], 13.2 µM (active).

On to `COc1cnc(OC)n2nc(NS(=O)(=O)c3c(OCC(F)F)cccc3C(F)(F)F)nc12`, for which the call in assay [1], in [2], in assay [9], in assay [10], in assay [19] and in assay [20] was inactive. For the same molecule, the result in assay [11], in assay [12], in [13], in [15] and in [16] was inactive. Moreover, in assay [14], the AC50 was 32.8 µM (active).
